In the OligoGym collection:

molecular target: DLAT; assay: pooled miR-30 sensor sort-seq; sequence = guide strand; conditions: shRNA
Further: reference of the scale not given here.

| Sequence | sensor-assay potency score (higher = more potent) |
| --- | --- |
| TTGCTGATTGGGATATCTGTGA | -0.131 |
| TTTTTCTACAATGATACAGAGT | -0.634 |
| TTCTCCCATATTTACATCGATA | -1.59 |
| TTCATTATCTGCAGGGACCAGT | -0.346 |
| TAAGTCTCCTTCACTTAGCTTC | -0.196 |
| TAATCGCTGTGCAATAACCCGA | -0.457 |
| TTGGTGATTCTACCATCTGGTC | -1.07 |
| TAGAAAGGTAATAATGAGGTAT | -0.0638 |
| TTCTCTACTGCCAACTTCTTTG | -0.772 |
| TTTGTCTTATAACTGTGTCCAT | -0.255 |
| TTGCTAAAGAAACAACATCATT | -1.57 |
| TTTTAAATCTGTTACTTCGGTT | -0.836 |

molecular target: DLGAP2; assay: as above; conditions: shRNA

| Sequence | sensor-assay potency score (higher = more potent) |
| --- | --- |
| TTGTCTGTCGGGCAGGTCCAGG | -1.29 |
| TTTACCGAGAATTTCCTCCGAG | 0.34 |
| TTGTATATGAGACAGCTGCTGT | -0.506 |
| TTGACGTCGTTGTTGCTCTTGG | 0.201 |
| TTCAACTTCACTGAAGACGGAC | -0.0753 |
| ATAGGTGCTGTCGCTGTCCAGG | -0.97 |
| TTGTTCGGAAACATCCCGGGAG | 0.236 |
| TCCTTGTTCGGAAACATCCCGG | -1.01 |
| TAGAACGTTTAAAACGTCCGTG | -0.169 |
| TAGCTGTGACTCCTTGTTCGGA | -0.676 |
| TAGATCTCGATGCTGTCCGCGC | -0.416 |
| TTTTTTTGAATGCTACAGCTGG | -0.304 |

molecular target: DMBX1; assay: as above; conditions: shRNA

| Sequence | sensor-assay potency score (higher = more potent) |
| --- | --- |
| TGAACCACACCTGCACCCGGGC | -1.56 |
| TTTTACTGTTCAGGGTAGCTGA | -0.522 |
| TCACGCATCACCACATCTGGGT | 0.0309 |
| TTGAACCACACCTGCACCCGGG | -0.844 |
| TGAGCCGTGAACGCTGTGCGGC | -1.33 |
| TTCCTTCTGCAGGCTACGCTGC | -1.18 |
| TCTGGGTAGTGAGTCTTCTGGA | -0.662 |
| TGGGTAGTGAGTCTTCTGGAAG | -2.04 |
| TTCTTCCGGAACTTGGCCCGGC | -0.414 |
| TTGTACATGGCGCTGAGTGAGT | -0.81 |
| TTACTGTTCAGGGTAGCTGATG | -1.25 |
| TGACTGCTCAGACAGACTCAGG | -1.97 |

molecular target: DMKN; assay: as above; conditions: shRNA

| Sequence | sensor-assay potency score (higher = more potent) |
| --- | --- |
| TGACTGAGTACTTCCCACCATA | -1.25 |
| TAGTTCTGATCGGCTCTGCCTG | -0.576 |
| TTGTAGTTCTGATCGGCTCTGC | 0.13 |
| TGTAATTGTAGTTCTGATCGGC | 0.784 |
